A short description of assay [1]: qHTS assay for small molecule agonists of the p53 signaling pathway (AID 651631; calls by dose curve; further: nearly all actives have a fitted effect of over 15% in size; further: potency means the concentration at half of the fitted maximal effect). In outline: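 HCT-116 cells carrying a beta-lactamase reporter under p53 response elements were dosed with compound for 16 h at 37 °C. LiveBLAzer B/G FRET substrate was then added for 2 h at room temperature, and fluorescence intensity was read to detect pathway agonism.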
(In general: Quantitative high-throughput screening tests each substance at several concentrations.)

A short description of assay [2]: qHTS assay for small molecules that induce genotoxicity in human embryonic kidney cells expressing luciferase-tagged ATAD5 (AID 651632). Further: nearly all actives have a fitted effect of over 15% in size. The method in brief:
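Luminescence read-out: after 16 hr compound exposure at 37C, ATAD5-luciferase HEK293T cells received Amplite, 30 min RT, then CCD imaging. A rise in signal marks genotoxic stress.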

Assay [3] is described as follows: qHTS assay for small molecule agonists of the p53 signaling pathway - cell viability (AID 651633; calls by dose curve; further: nearly all actives have a fitted effect of over 30% in size; further: potency means the concentration at half of the fitted maximal effect;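 on activity change, negative = cytotoxicity: p53RE-bla HCT reporter cells with a stable beta-lactamase p53 reporter; series mostly up to about 83 µM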). The method in brief:
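p53RE-bla cells were treated with compound for 16 hours at 37 C. Cytotoxicity was then measured as CellTiter-Glo luminescence after 30 min at room temperature.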

Assay [4] is described as follows: qHTS assay for small molecule disruptors of the mitochondrial membrane potential (AID 720635). Further: potency means the concentration at half of the fitted maximal effect. In outline: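 HepG2 cells exposed to compound 1 hr at 37C, then Mito-MPS dye 30 min. Ratio read of aggregate (540/590 nm) versus monomer (490/535 nm) fluorescence.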
The nature of assay [5]: qHTS assay to test for compound auto fluorescence at 590 nm (red) in HepG2 cells (AID 720674). In outline: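 Seeding: 2,000 HepG2 cells/well, MEM/10% FBS, overnight 37 C. Dosing: compound vs DMSO. Incubation: 1 hr, 37 C, 5% CO2. Read: fluorescence 540 ex/590 em, Rose Bengal sodium as red reference.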
Assay [6] is described as follows: qHTS assay to test for compound auto fluorescence at 535 nm (green) in HepG2 cells (AID 720675).
Assay [7] can be described thus: qHTS assay to test for compound auto fluorescence at 590 nm (red) in HEK293 cells (AID 720679). In outline: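 Plates of HEK293 cells (10% dialyzed FBS) are treated with 23 nL compound or DMSO vehicle after a 4-5 hr attachment period, incubated overnight at 37C, and read for red fluorescence at 540/590nm.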
The nature of assay [8]: qHTS assay for small molecule disruptors of the mitochondrial membrane potential - cell viability (AID 720634; calls by dose curve;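 further: human HepG2 liver cancer cells; series mostly up to about 83 µM; nearly all actives have a fitted effect of over 20% in size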). The method in brief:
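Luminescence from CellTiter-Glo (ATP content) gave viability in HepG2 cells, read in the same wells as the MMP dye assay after 1 hr compound exposure at 37 C.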

Assay [9] is described as follows: qHTS assay to test for compound auto fluorescence at 460 nm (blue) in HEK293 cells (AID 720678). The method in brief: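 After cell attachment (4-5 hr, 37C), compounds were pinned onto HEK293 monolayers in 10% dialyzed FBS medium. The blue channel (405/460 nm) was read following overnight culture. Equivalency was calculated against triamterene.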
The nature of assay [10]: qHTS assay for small molecules that induce genotoxicity in human embryonic kidney cells expressing luciferase-tagged ATAD5 - cell viability (AID 651634; calls by dose curve; further: nearly all actives have a fitted effect of over 25% in size; further: potency means the concentration at half of the fitted maximal effect). In outline:
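HEK293T ATAD5-luc cells, 2,000/well; compound 15.5 hr, 37C/5% CO2; CellTiter-Fluor 30 min, 37C; fluorescence read.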

“And” between values parts separate entries of the source, which are not always exact repeats. Identical values can stand only once. A number with no mark means an inactive call. Records with an inconclusive call do not appear. More than one record can exist for a structure, and the calls need not agree. The source made the active and inactive calls. Unless noted, the call rests on the fitted dose curve; in most records, active means well fitted curve in the direction sought with a large enough effect in the repeat runs; inconclusive means weak or mixed curves; inactive means no such curve, though single readings can be large; an effect the other way counts as inactive or inconclusive.
On the % scale 0 is the no-effect control and ±100 the full control effect.

Regarding `Nc1nc(Cl)nc2c1ncn2[C@H]1C[C@H](O)[C@@H](CO)O1`, the Potency in assay [1] is 841 nM (active) and 341 nM (active). In addition, the Potency result in assay [2], in [3] and in assay [4] was “inactive” each time. The result in assay [5], in assay [6] and in assay [7] was inactive.

Turning to `Cc1cc(C)c(C)c(O)c1`, the Potency entry in assay [1], in assay [2], in assay [3], in assay [8] and in assay [9] was “inactive” throughout. Also, the call in assay [5], in assay [6] and in assay [7] was inactive.

For `CC/C=C/CCO`, the Potency result in [1], in assay [2], in assay [3], in assay [8] and in assay [9] was “inactive” each time. Further, the compound was classed as inactive in [5], in assay [6] and in assay [7].

Regarding `CC(CN=Cc1ccccc1O)N=Cc1ccccc1O` (stereo unspecified), the Potency entry in assay [1], in [2], in assay [3], in [4] and in [9] was “inactive” throughout. In addition, the result in [5], in [6] and in assay [7] was inactive.

With `CCOc1ccccc1O`, the Potency entry in assay [1], in assay [2], in assay [3], in [10], in assay [4] and in assay [9] was “inactive” in each case. The result in assay [5], in assay [6] and in assay [7] was inactive.

For the compound `Nc1ncnc2c1ncn2[C@@H]1O[C@H](CO)[C@@H](O)[C@H]1O`, the Potency entry in assay [1], in assay [2] and in assay [3] was “inactive” in each case. Besides, the outcome in [5], in assay [6] and in assay [7] was inactive.

With `CC1(C)CC(=O)CC(C)(C)N1`, the Potency entry in assay [1], in [3], in [10], in assay [4] and in assay [9] was “inactive” in each case. The result in assay [5], in assay [6] and in assay [7] was inactive.

In the case of `CC(C)CCCCCOC(=O)CS`, the Potency entry in [1], in [3], in assay [10], in [8] and in [9] was “inactive” in each case. Further, the compound was classed as inactive in assay [5], in [6] and in assay [7].

With `Cc1c(Cl)cccc1[N+](=O)[O-]`, the Potency entry in assay [1], in [3], in [10], in [8] and in assay [9] was “inactive” each time. The compound was called inactive in assay [5], in assay [6] and in [7].

As to `CC1=CC(=C(c2ccc(N)cc2)c2ccc(N)cc2)C=CC1=N`, in assay [1], the activation was -1.72% [at 8.3 µM]. In addition, the Potency entry in [3] and in [9] was “inactive” in each case. Moreover, the Potency in assay [10] was 11.9 µM (active); in assay [4], 221 nM (active) and 55 nM (active). For the same compound, the activity, negative = cytotoxicity in assay [10] was -19.8% [at 8.08 µM]. Besides, in assay [8], the activity change, negative = cytotoxicity is -6.69% [at 8.08 µM]. In addition, the outcome in assay [5], in assay [6] and in [7] was inactive.

In the case of `CC(=O)Nc1ccn(C2COC(COC(=O)c3ccccc3)O2)c(=O)n1` (stereo unspecified), the Potency in assay [1] is 3.76 µM (active). Moreover, the Potency entry in assay [3], in [10], in [8] and in [4] was “inactive” each time. The compound was classed as inactive in assay [5], in assay [6] and in assay [7].

Turning to `CC(=O)c1cccnc1`, the Potency entry in assay [1], in [3], in assay [8], in [4] and in [9] was “inactive” each time. For the same compound, the call in assay [5], in assay [6] and in [7] was inactive.

Take `CCCCCC1CCC(=O)O1` (stereo unspecified): the Potency result in assay [1], in assay [3], in assay [10], in assay [8], in [4] and in assay [9] was “inactive” each time. For the same compound, the outcome in assay [5], in assay [6] and in assay [7] was inactive.

Consider `Cc1c(Cl)cccc1Nc1ccccc1C(=O)O`, for which the Potency in [1] was 21.1 µM (active); in assay [3], 18.8 µM (active); in assay [4], 11.9 µM (active). The Potency entry in assay [8] is “inactive”. In addition, the result in [5], in assay [6] and in [7] was inactive.

Turning to `CCCCCCCCCCCCCCCCN`, the Potency entry in [1], in assay [3], in assay [10], in assay [8], in assay [4] and in [9] was “inactive” throughout. Further, the call in [5], in assay [6] and in [7] was inactive.

For the origin of these results see PubChem BioAssay (Tox21).
